Results as given in PubChem BioAssay (Tox21).
Unmarked numbers belong to inactive results. Activity calls are given as the source filed them. The call rests on the fitted dose curve; in most records, active means well fitted cell-killing curve with a large enough effect in the repeat runs; inconclusive means weak or mixed curves, or effect the other way; inactive means flat fitted curve, though single readings scatter.

Assay: qHTS assay to identify small molecule HDAC inhibitors - cell viability counter screen (AID 1259365); further: nearly all actives have a fitted effect of over 50% in size
Conditions: HCT-116 viability, CellTiter-Glo ATP luminescence, 2 h; series mostly up to 92.4 µM; activity change, negative = cytotoxicity: at the top concentration
Excerpt: U.S. Tox21 Program National Center for Advancing Translational Sciences [NCATS] NIH Chemical Genomics Center [NCGC] U.S. Environmental Protection Agency [EPA] National Institutes of Environmental Health Sciences [NIEHS] National Toxicology Program [NTP] U.S. Food and Drug Administration [FDA] Tox21 Assay Overview: Histone deacetylases (HDACs) are a group of epigenetic enzymes that regulate gene expression by histone deacetylation. HDACs are capable of introducing epigenetic modifications and such aberrations contribute to the onset and progression of several human diseases, thus making HDACs a popular therapeutic target. For identifying endogenous class I/II HDAC inhibitors a homogenous, luminogenic HDAC I/II cell based assay was used to measure the relative activity of class I and II HDACs from cells. Wild type HCT-116 cells were used to screen Tox21 compound libraries for identifying class I/II HDAC inhibitors.
Tox21 Assay Protocol Summary: HCT-116 cells were dispensed at 1,500 per well in 5uL of culture medium into white solid bottom 1536-well plates (Greiner Bio-One, Monroe, NC) using a Multidrop Combi (Thermo Scientific, Waltham, MA) dispenser. The assay plates were incubated at 37 C and 5% CO2 for an overnight, and then 23nL of compounds dissolved in DMSO and positive control were transferred using a Pintool station (Wako, San Diego, CA). The assay plates were incubated at 37C and 5% CO2 for 2hr. After compound treatment, 4uL of CellTiter-Glo reagent (Promega Corporation, Madison, WI) was added to each well of the assay plates using Flying Reagent Dispenser (FRD, Aurora Discovery, San Diego, CA) and incubated the assay plates at room temperature for 30min. The luminescence signal was quantified using a ViewLux plate reader (Perkin Elmer, Shelton, CT).
On the % scale 0 is the no-effect control and ±100 the full control effect.

Structure (SMILES) | activity change, negative = cytotoxicity | Potency
CC(C)=CCC/C(C)=C/CC/C(C)=C/CCC(=O)OC/C=C(\C)CCC=C(C)C | -2.29% [at 42.5 µM] | 
O=C(Nc1cccc2c(=O)cc(-c3nn[nH]n3)oc12)c1ccc(OCCCCc2ccccc2)cc1 | 4.75% [at 42.5 µM] | 
Clc1cc(Cl)nc(Cl)n1 | 1.45% | 
CC1=C(CC=O)C(C)(C)CCC1 | -8.03% | 
O=C(O)CCc1nc(-c2ccccc2)c(-c2ccccc2)o1 | -2.31% [at 42.5 µM] | 
Nc1nc2ccc([N+](=O)[O-])cc2s1 | 9.33% | 
CCOC(C)=O | -5.06% | 
COC(=O)[C@H]1[C@H]2C[C@@H]3c4[nH]c5cc(OC)ccc5c4CCN3C[C@H]2C[C@@H](OC(=O)/C=C/c2ccc(O)c(OC)c2)[C@@H]1OC | 8.7% [at 42.5 µM] | 
CO[C@]1(NC(=O)CSC(F)F)C(=O)N2C(C(=O)O)=C(CSc3nnnn3CCO)CO[C@H]21 | -2.84% [at 42.5 µM] | 
CC(=O)NC1(c2cccc(F)c2)CCN(CC[C@@]2(c3ccc(Cl)c(Cl)c3)CN(c3ccccc3)C(=O)CO2)CC1 | 5% | 
N#[N+]c1ccc2c(S(=O)(=O)[O-])cccc2c1O | -17.4% | 
CC(C)=CCC1C(=O)N(c2ccccc2)N(c2ccccc2)C1=O | 0.547% [at 42.5 µM] | 
C[C@]12CC[C@@H]3c4ccc(O)cc4CC[C@H]3[C@@H]1CC[C@@H]2OC(=O)CCC1CCCC1 |  | inactive
O=[N+]([O-])c1cc(C2CCCCC2)c(O)c([N+](=O)[O-])c1 | -1.41% | 
CCOC(=O)c1ccc(C#Cc2ccc3c(c2)C(C)(C)CCS3)nc1 | 0.842% [at 42.5 µM] | 
O=[N+]([O-])c1ccc(Nc2ccc(Nc3ccccc3)c(S(=O)(=O)O)c2)c([N+](=O)[O-])c1 | -4.64% | 
Cc1cc(C)cc(N)c1 | -0.435% | 
CCCCCC[C@@H](O)C/C=C\CCCCCCCC(=O)O | 0.239% | 
COC(=O)CS | 0.582% | 
CC(C)COCC(CN(Cc1ccccc1)c1ccccc1)N1CCCC1 (stereo not given) | -15.6% [at 42.5 µM] | 

Structure (SMILES) | activity change, negative = cytotoxicity | Potency
Cc1c(C)c2c(c(C)c1OC(=O)CCC(=O)OCCO)CC[C@@](C)(CCC[C@H](C)CCC[C@H](C)CCCC(C)C)O2 | 3.78% [at 42.5 µM] | 
CCCCN1CCCC1C(=O)Nc1c(C)cc(C)cc1C (stereo not given) | -5.72% [at 42.5 µM] | 
Cc1cc(O)ccc1O | 11.6% | 
C/C=C/C=C/C=O | 1.47% | 
CC1(C)S[C@@H]2[C@H](NC(=O)C(c3ccccc3)S(=O)(=O)O)C(=O)N2[C@H]1C(=O)O (stereo not given in full) | -0.415% [at 42.5 µM] | 
Nc1ccc(N=Nc2ccccc2)c(N)c1 | -18.5% | 
C=COCC(C)C | 5.08% | 
Oc1ccc(Cl)c2cccnc12 | 16.3% [at 42.5 µM] | 
O=C(/C=C/c1ccc(O)c(O)c1)O[C@@H]1C[C@@](OC(=O)/C=C/c2ccc(O)c(O)c2)(C(=O)O)C[C@@H](O)[C@@H]1O | -0.389% [at 42.5 µM] | 
CC1=Nc2ccc3ccccc3c2C1(C)C | 0.0972% | 
CCCCN(CCCC)C(C(N)=O)c1ccc(OC)cc1 (stereo not given) | -4.27% [at 42.5 µM] | 
CCOC(=O)c1ccc(I)cc1 | -4.18% | 
O=[N+]([O-])c1ccc(O/N=C/c2cc(Br)c(O)c(Br)c2)c([N+](=O)[O-])c1 | 6.5% | 
c1ccc2c(c1)CCc1ccccc1N2 |  | inactive
O=c1[nH]c2ccc(Cl)cc2o1 | 2.69% | 
COc1ncnc(NS(=O)(=O)c2ccc(N)cc2)c1OC | 2.97% [at 42.5 µM] | 
N#CCc1ccc(Cl)cc1Cl | -0.598% | 
CC1(C)O[C@@H]2C[C@H]3[C@@H]4C[C@H](F)C5=CC(=O)C=C[C@]5(C)[C@H]4[C@@H](O)C[C@]3(C)[C@]2(C(=O)CO)O1 | 2.52% [at 42.5 µM] | 
CCOC(=O)[C@H](CCc1ccccc1)N[C@@H](C)C(=O)N(CC(=O)O)C1Cc2ccccc2C1 | -0.605% [at 42.5 µM] | 
CC(=O)c1ccc([N+](=O)[O-])cc1 | -6.45% | 
